Source: PubChem BioAssay (NCATS)
Records with an inconclusive call do not appear. Calls of active or inactive are those of the source. Calls come from the whole dose curve; as a rule, active = well fitted curve in the direction sought with a large enough effect in the signal ratio; inconclusive = small, poorly fitted or top-dose-only effect, or a change in a side signal; inactive = no such curve, though single readings can be large or run the other way; the % refers to the signal ratio.

target: Tumor necrosis factor (Homo sapiens) (UniProt P01375); experiment: qHTS assay to identify small molecules that stimulate Tumor Necrosis Factor-alpha (TNF-alpha) secretion (AID 651757); details: Human cells, HTRF 665/615 ratio; series mostly up to 92.2 µM; activation (TNF-alpha secretion): at the top concentration; note: 0% is about no effect
Summary of the method: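 Secreted TNF-alpha quantified by TR-FRET sandwich of two labeled anti-TNF-alpha antibodies, incubated 3 hr at room temperature. Preceded by 17 hr, 37 C compound treatment of THP-1 cells at 3000 cells/well.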

Chain of Tumor necrosis factor (Homo sapiens) (P01375 whole entry, looked up): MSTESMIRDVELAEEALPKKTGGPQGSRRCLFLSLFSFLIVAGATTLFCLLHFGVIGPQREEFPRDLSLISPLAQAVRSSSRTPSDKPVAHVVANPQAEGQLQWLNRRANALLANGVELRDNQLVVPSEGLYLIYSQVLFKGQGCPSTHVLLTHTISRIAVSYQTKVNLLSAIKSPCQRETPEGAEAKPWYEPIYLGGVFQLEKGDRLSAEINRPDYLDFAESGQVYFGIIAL

| SMILES | activation (TNF-alpha secretion) | outcome |
| --- | --- | --- |
| Nc1ccn([C@H]2CS[C@@H](CO)O2)c(=O)n1 | 0.0431% (inactive) | – |
| O=S(=O)(O)O | – | inactive |
| CCOC(C)=O | -0.0449% (inactive) | – |
| CC(C)(C)NC(=O)[C@@H]1C[C@@H]2CCCC[C@@H]2CN1C[C@@H](O)[C@H](Cc1ccccc1)NC(=O)[C@H](CC(N)=O)NC(=O)c1ccc2ccccc2n1 | 1.06% (inactive) | – |
| O=CCCCC=O | 0.123% (inactive) | – |
| CC1=C2[C@@H]([C@H](C)CC[C@H]2/C=C(\C)C(=O)O)[C@H](O)C1 | 0.269% (inactive) | – |
| CC1=C(/C=C/C(C)=C/C=C/C(C)=C/CO)C(C)(C)CCC1 | 0.801% (inactive) | – |
| CCCCCCCC(=O)O | – | inactive |
| CC(O)CO (stereo unspecified) | 0.464% (inactive) | – |
| CCOc1ccc2c(c1)C(C)=CC(C)(C)N2 | 1.65% (inactive) | – |
| O=C(O)CCC(=O)C(=O)O | -0.367% (inactive) | – |
| CCCCC/C=C\C/C=C\CCCCCCCC(=O)O | -0.724% (inactive) | – |
| CC(C)=O | -0.123% (inactive) | – |
| IC(I)I | -0.0365% (inactive) | – |
| Cc1ccccc1 | – | inactive |
| CCCCCCCC/C=C\CCCCCCCC(=O)O | -0.103% (inactive) | – |
